Here are results for six molecules from PubChem BioAssay.

Active and inactive are the calls of the source.

In assay [1] the test system is Human papillomavirus type 1a protein E7 (residues 44-93). The assay can be described thus: small molecules binding HPV E7 44-93 – biochemical, small-molecule microarray, residues 44-93, 635 nm fluorescence, primary screen (AID 1108).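 Note: E7 fragment applied at 1 µg/mL in TBST for 1 h at 4 C; score combines spot fluorescence with its signal to noise ratio.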 The following applies: fluorescence 635 nm, higher = more signal.
Assay [2] in a line: hepatitis C replication reporter changes, two-sided – Huh7 cells, luciferase reporter, HCV replication inhibitor project, primary screen (AID 1109).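 Note: huh7 hepatoma cells harbouring a luciferase neomycin HCV replicon reporter; luciferase luminescence as measure of HCV replicon replication; test concentration not given here.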 The following applies: Huh7 HCV replicon luciferase reporter, 48 h; higher = more signal.
Assay [3] concerns the target Left-right determination factor 2 (Homo sapiens) (UniProt O00292). Description: small molecules binding LEFTY2 protein – biochemical, small-molecule microarray, 635 nm fluorescence scan, primary screen (AID 1110). The following applies: higher = more signal.
For assay [4], the target named is Calmodulin-1 (Homo sapiens) (UniProt P0DP23). Description: small molecules binding calmodulin-1 with EGTA – biochemical, small-molecule microarray, Cy5-labelled CALM1, profiling panel (AID 1111).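 Note: labelled calmodulin applied in Tris saline Tween buffer holding calcium plus EGTA and DTT.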 The following applies: Cy5-CALM1 binding fluorescence, higher = more signal.
Assay [5] shares this target. Description: small molecules binding Ca-loaded calmodulin-1 – biochemical, small-molecule microarray, Cy5-labelled CALM1, plus calcium, artefact control for SMM control-protein annotation, profiling panel (AID 1112).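 Note: score merges spot fluorescence with signal to noise from triplicate slides.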 The following applies: Cy5-CALM1 binding fluorescence, higher = more signal.
The nature of assay [6]: probe aWnt5a binding to arrayed compounds – biochemical, biotinylated probe, 635/667 nm fluorescence, primary screen (AID 1113).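 Note: score merges 667 nm fluorescence intensity with signal-to-noise per printed feature.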 The following applies: small-molecule microarray, higher = more signal.
A short description of assay [7]: probe aShh binding to arrayed compounds – biochemical, biotinylated probe, 635/667 nm fluorescence, primary screen (AID 1114).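 Note: probe is biotin-labelled aShh protein from a stem cell growth factor screen; measures binding of labelled protein to compounds printed on the slide; score merges feature fluorescence at 667 nm with signal-to-noise.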 The following applies: small-molecule microarray, higher = more signal.
Assay [8] can be described thus: probe aNog binding to arrayed compounds – biochemical, biotinylated probe, 635/667 nm fluorescence, primary screen (AID 1115).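 Note: probe is biotinylated aNog protein used at 0.15 µg/mL for 1 h at 4 C; z-score combines 667 nm fluorescence of each spot with its signal to noise.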 The following applies: small-molecule microarray, higher = more signal.
Assay [9] addresses Torsin-1A-interacting protein 1 (Homo sapiens) (UniProt Q5JTV8). The assay can be described thus: compound microarray binding of lysate hLAP1 – cell lysate, small-molecule microarray, COS7 lysate, 635/667 nm fluorescence, primary screen (AID 1116). The following applies: 635 nm fluorescence, higher = more signal.
Assay [10] has as its target Alpha-bungarotoxin (Bungarus multicinctus) (UniProt P60615). The assay can be described thus: compounds binding labelled alpha-BTX control protein – biochemical, small-molecule microarray, Alexa647 label, 635/667 nm fluorescence, artefact control for SMM control protein annotation, profiling panel (AID 1117). The following applies: alpha-BTX-A647 binding fluorescence, higher = more signal.

Another assay addresses Albumin (Bos taurus) (UniProt P02769). The assay can be described thus: compounds binding labelled BSA control protein – biochemical, small-molecule microarray, Alexa647 label, 635/667 nm fluorescence, artefact control for SMM control protein annotation, profiling panel (AID 1118).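 Note: score merges 667 nm emission intensity and signal-to-noise per printed compound spot.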 The following applies: BSA-A647 binding, fluorescence 635 nm, higher = more signal.
Assay [11] in a line: probe aXIP binding to arrayed compounds – biochemical, NeuroSMM set, 635/667 nm fluorescence, primary screen (AID 1119).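 Note: probe is the protein aXip251-270 applied at 1 µg/mL to compound-printed slides; binding of probe to printed compounds measured as 667 nm fluorescence plus signal to noise.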 The following applies: small-molecule microarray, higher = more signal, called active from +8 up or from −8 down.
Assay [12] in a line: probe aNOTCH3 binding on compound microarray – biochemical, small-molecule microarray, 635/667 nm fluorescence, primary screen (AID 1120).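 Note: probe is a biotin-tagged antibody raised against NOTCH3 rather than NOTCH3 protein; score merges spot fluorescence near 667 nm with spot signal to noise.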 The following applies: higher = more signal.
Assay [13] can be described thus: probe aNOTCH2 binding on compound microarray – biochemical, small-molecule microarray, 635/667 nm fluorescence, primary screen (AID 1121).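 Note: score merges feature fluorescence read at 667 nm with its signal to noise.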 The following applies: higher = more signal.
In assay [14] the target is Carbonic anhydrase 2 (Homo sapiens) (UniProt P00918). Description: compounds binding carbonic anhydrase 2 – biochemical, small-molecule microarray, Alexa647-labelled CAII, profiling panel (AID 1122). The following applies: CAII-A647 binding fluorescence, higher = more signal.
The nature of assay [15]: COS7 lysate on small-molecule microarray, probe aHis, 635 nm (AID 1123).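 Note: z-score combines 667nm fluorescence intensity with signal-to-noise per printed compound spot.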 The following applies: COS7 cell lysate, fluorescence, higher = more signal.
Assay [16] can be described thus: probe aLAP1 signal on lysate-treated microarray – cell lysate, small-molecule microarray, COS7 lysate, primary screen (AID 1124).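 Note: lysate comes from COS7 cells expressing LAP1 and is applied at 0.3 µg/mL; score merges spot fluorescence near 667 nm with signal-to-noise over triplicate slides.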 The following applies: probe aLAP1, fluorescence, higher = more signal.
The next assay deals with Sam68 (KHDRBS1). Description: compounds binding KHDRBS1 protein – biochemical, small-molecule microarray, 635 nm fluorescence, primary screen (AID 1125).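 Note: score merges 667 nm channel intensity with signal to noise over triplicate slides.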 The following applies: higher = more signal.
Assay [17] has as its system Chordin-like protein 2 (CHRDL2). Description: compounds binding chordin-like 2 – biochemical, small-molecule microarray, 635 nm fluorescence, primary screen (AID 1126).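 Note: printed compound slides probed with Chrdl2 protein at 4 µg/mL for 1 h at 4 C; score merges 667 nm emission intensity with signal to noise over three replicate slides.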 The following applies: fluorescence 635 nm, higher = more signal.
Assay [18] has as its target Concanavalin-A (Canavalia ensiformis) (UniProt P02866). The assay can be described thus: compounds binding concanavalin A lectin – biochemical, small-molecule microarray, Alexa647 label, 635 nm, artefact control for SMM control protein annotation, primary screen (AID 1127).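 Note: z combines 667 nm emission intensity with signal-to-noise across three replicate slides.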 The following applies: ConA-A647 binding fluorescence, higher = more signal.

Sequence of Left-right determination factor 2 (Homo sapiens) (O00292 whole entry, looked up): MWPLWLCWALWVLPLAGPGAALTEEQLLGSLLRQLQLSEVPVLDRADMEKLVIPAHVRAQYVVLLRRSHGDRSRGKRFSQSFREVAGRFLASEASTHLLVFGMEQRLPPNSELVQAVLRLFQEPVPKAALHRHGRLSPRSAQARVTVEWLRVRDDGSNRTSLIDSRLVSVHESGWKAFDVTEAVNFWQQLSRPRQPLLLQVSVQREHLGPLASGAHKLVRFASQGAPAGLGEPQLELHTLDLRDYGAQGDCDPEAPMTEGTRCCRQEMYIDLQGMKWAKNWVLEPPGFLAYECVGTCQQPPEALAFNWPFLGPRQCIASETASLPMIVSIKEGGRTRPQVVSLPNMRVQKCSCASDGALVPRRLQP
Sequence of Albumin (Bos taurus) (P02769 whole entry, looked up): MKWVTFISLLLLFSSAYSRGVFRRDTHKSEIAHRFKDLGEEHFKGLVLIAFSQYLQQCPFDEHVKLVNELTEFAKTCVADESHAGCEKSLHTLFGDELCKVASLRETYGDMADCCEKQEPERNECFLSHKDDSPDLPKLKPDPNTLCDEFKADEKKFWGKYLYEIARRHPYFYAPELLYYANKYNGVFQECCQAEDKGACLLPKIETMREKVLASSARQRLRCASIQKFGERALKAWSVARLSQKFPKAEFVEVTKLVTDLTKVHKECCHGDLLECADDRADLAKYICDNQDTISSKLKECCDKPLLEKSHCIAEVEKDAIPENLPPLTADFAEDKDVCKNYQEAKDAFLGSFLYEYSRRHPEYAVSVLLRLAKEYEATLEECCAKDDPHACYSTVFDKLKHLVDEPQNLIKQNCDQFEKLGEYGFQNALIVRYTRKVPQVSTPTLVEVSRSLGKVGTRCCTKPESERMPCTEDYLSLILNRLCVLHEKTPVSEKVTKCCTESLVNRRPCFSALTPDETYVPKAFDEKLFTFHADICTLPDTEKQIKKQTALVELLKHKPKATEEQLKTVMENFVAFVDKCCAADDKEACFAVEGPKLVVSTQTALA
Sequence of Concanavalin-A (Canavalia ensiformis) (P02866 whole entry, looked up): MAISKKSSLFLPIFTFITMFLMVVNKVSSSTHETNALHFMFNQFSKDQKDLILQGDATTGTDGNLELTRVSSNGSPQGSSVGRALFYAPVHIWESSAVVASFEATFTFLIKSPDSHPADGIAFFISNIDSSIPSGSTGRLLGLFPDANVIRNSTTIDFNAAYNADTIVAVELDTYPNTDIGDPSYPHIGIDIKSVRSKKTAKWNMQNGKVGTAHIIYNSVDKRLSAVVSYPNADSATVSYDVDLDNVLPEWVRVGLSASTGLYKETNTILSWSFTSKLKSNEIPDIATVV
Sequence of Torsin-1A-interacting protein 1 (Homo sapiens) (Q5JTV8 whole entry, looked up): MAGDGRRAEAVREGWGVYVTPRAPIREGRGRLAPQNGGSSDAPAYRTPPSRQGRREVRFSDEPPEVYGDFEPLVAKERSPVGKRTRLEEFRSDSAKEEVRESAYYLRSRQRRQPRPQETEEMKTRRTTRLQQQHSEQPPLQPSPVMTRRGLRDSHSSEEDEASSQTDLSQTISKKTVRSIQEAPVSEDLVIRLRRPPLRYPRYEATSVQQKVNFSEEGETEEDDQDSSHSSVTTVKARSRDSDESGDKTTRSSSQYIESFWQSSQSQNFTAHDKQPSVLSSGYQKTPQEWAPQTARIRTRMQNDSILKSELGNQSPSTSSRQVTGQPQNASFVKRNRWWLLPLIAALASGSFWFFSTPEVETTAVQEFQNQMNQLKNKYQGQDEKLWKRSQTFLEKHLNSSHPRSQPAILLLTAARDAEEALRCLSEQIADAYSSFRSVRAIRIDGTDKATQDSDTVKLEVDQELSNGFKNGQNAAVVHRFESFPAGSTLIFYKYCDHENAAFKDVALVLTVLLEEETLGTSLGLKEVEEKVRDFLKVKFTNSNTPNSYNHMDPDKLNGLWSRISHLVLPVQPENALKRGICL
Sequence of Alpha-bungarotoxin (Bungarus multicinctus) (P60615 whole entry, looked up): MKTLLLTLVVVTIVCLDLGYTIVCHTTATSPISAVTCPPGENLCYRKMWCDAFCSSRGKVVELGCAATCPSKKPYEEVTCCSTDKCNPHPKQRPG

Regarding `CS(=O)(=O)CCOC(=O)C1=CC(CCCO)=CC(C2CC2)N(Cc2cc3c(cc2Br)OCO3)C=C1C(=O)OCCS(C)(=O)=O` (stereo not given), the composite z-score in assay [1] was 1.07; in [3], -0.0224; in assay [4], 0.331; in assay [5], -0.0113; in assay [6], -0.0192; in [7] it was -0.0035. Moreover, the composite z-score in assay [8] is 0.357; in assay [9], 1.11; in [10], 0.598; with Albumin (Bos taurus), 0.741; in [12], -0.0573; in assay [13], -0.0322. For the same molecule, the composite z-score is 0.774 in assay [14]; 0.88 in assay [15]; 0.495 in assay [16]; 0.531 with Sam68 (KHDRBS1); 0.45 in [17]; 0.544 in assay [18]. Also, the z-score in [2] is -1.2. The composite Z-score in assay [11] was -0.289 (inactive).

As to `CCOc1cc(C(O)C2C=CC3C(=O)N(c4ccccc4)C(=O)C3N2Nc2ccc(C(C)C)cc2)ccc1O` (stereo not given), the composite z-score was 1.45 in [1]; -0.211 in assay [3]; 0.983 in assay [4]; -0.0316 in assay [5]; 0.0433 in assay [6]; -0.0119 in assay [7]. Further, the composite z-score in assay [8] is 1.2; in assay [9], -0.102; in [10], 1.91; with Albumin (Bos taurus) it was 0.925; in assay [12], 0.15; in [13], -0.0274. Besides, the composite z-score in assay [14] was found to be 0.79; in assay [15] it was 2.63; in assay [16], 0.33; with Sam68 (KHDRBS1), 1.29; in assay [17], 0.161; in assay [18] it was 1.09. This molecule registered a z-score in assay [2] of -0.517. For the same molecule, in assay [11], the composite Z-score was 0.203 (inactive).

With `CCCC(=O)N(CCc1c[nH]c2ccccc12)[C@@H]1CC(C(=O)NCCO)=C[C@H](Oc2c(I)cc(CO)cc2OC)[C@H]1O`, the composite z-score in assay [1] was 0.434; in assay [3], 0.362; in [4], -0.0781; in assay [5], -0.36; in assay [6], -0.129; in assay [7], -0.221. The composite z-score in assay [8] is -0.234; in assay [9], 0.0957; in assay [10], -0.0162; with Albumin (Bos taurus), 0.0754; in assay [12], -0.0962; in assay [13], -0.085. Further, the composite z-score in assay [14] was 0.723; in [15], 0.532; in assay [16] it was -0.107; in the assay on Sam68 (KHDRBS1), 0.195; in assay [17] it was 0.144; in assay [18] it was 0.314. Further, in assay [2], the z-score amounted to 0.354. Moreover, in [11], the composite Z-score is -0.471 (inactive).

For the molecule `COc1ccc(NC(=O)O[C@H]2[C@H](OC(=O)c3cc4ccccc4[nH]3)[C@@H](OC(=O)c3cc4ccccc4[nH]3)[C@@H](OC)O[C@@H]2CO)cc1`, the composite z-score is -0.548 in assay [1]; 0.046 in assay [3]; 0.467 in [4]; -0.206 in assay [5]; -0.0512 in [6]; 0.0121 in [7]. For the same molecule, the composite z-score in [8] was -0.0612; in assay [9], 1.04; in assay [10], 0.243; in the assay with Albumin (Bos taurus) it was 0.144; in assay [12], -0.235; in [13], -0.0404. For the same molecule, the composite z-score in assay [14] is 0.541; in [15], 1.24; in [16], 0.614; in the assay with Sam68 (KHDRBS1), 0.156; in assay [17], -0.113; in assay [18], -0.586. This molecule also came in with a z-score in assay [2] of -1.98. For the same molecule, the composite Z-score in assay [11] was 0.561 (inactive).

Take `C[N+](C)(C)CCCCCCNC(=O)[C@H]1C[C@H]2C(=O)N[C@@H](Cc3ccccc3)C(=O)N2[C@H]1c1cccc(OCCO)c1`: the composite z-score in [1] is 0.658; in assay [3], 0.642; in assay [4] it was -0.96; in assay [5], -1.03; in assay [6] it was -0.184; in assay [7] it was -0.243. Besides, the composite z-score in assay [8] was -0.234; in [9], 0.944; in [10] it was -0.049; with Albumin (Bos taurus), -0.174; in [12] it was -0.1; in assay [13] it was -0.107. Besides, the composite z-score in assay [14] stood at 0.638; in [15], 2.1; in assay [16] it was 0.319; in the assay with Sam68 (KHDRBS1), 0.699; in [17], 1.01; in assay [18] it was 0.996. For the same molecule, the z-score in assay [2] stood at 0.487. The composite Z-score in assay [11] is 0.35 (inactive).

Turning to `O=C1OCCC/C=C\[C@H]2OC34C=CCN(c5ccc6ccccc6c5)C(=O)[C@H]3N(CCCCCO)C(=O)[C@@H]4C12` (stereo not given in full), the composite z-score in [1] is -2.53; in assay [3], -1.07; in assay [4] it was -0.381; in [5] it was -0.645; in assay [6], -0.28; in assay [7], 0.0141. For the same molecule, the composite z-score in [8] was -0.0428; in [9], -1.28; in assay [10], -0.23; with Albumin (Bos taurus) it was -0.152; in assay [12], -0.295; in [13], -0.182. Moreover, the composite z-score is 0.828 in assay [14]; -1.92 in [15]; -0.289 in [16]; -1.63 with Sam68 (KHDRBS1); -0.654 in assay [17]; -0.328 in assay [18]. The z-score in assay [2] was -0.57. Further, in assay [11], the composite Z-score is 0.328 (inactive).
